Test results published in PubChem BioAssay (NCATS).
Records with an inconclusive call do not appear. Active and inactive are the calls of the source. Calls come from the whole dose curve; as a rule, active = well fitted cell-killing curve with a large enough effect; inconclusive = small, poorly fitted or top-dose-only effect; inactive = flat fitted curve, though single readings scatter.

Assay: qHTS of pediatric cancer cell lines to identify multiple opportunities for drug repurposing: Primary screen for Rh18 cells (AID 1347102); note: nearly all actives have a fitted effect of over 65% in size
Conditions: Rh18 rhabdomyosarcoma viability, CellTiter-Glo luminescence, 48 h; series mostly up to 46 µM; activity change, negative = cytotoxic: at the top concentration
From the text: Drug repurposing or repositioning has been offered as a strategy for drug development in oncology programs. This approach has special potential for childhood cancers and other rare or orphan diseases, where the expected return on new drug development has been a disincentive to pharmaceuticals.
In this project we exploit the poly-pharmacology of drugs to discover new indications via phenotypic screening of a panel of 19 well-characterized cell lines derived from solid tumors seen in children and adolescents. The goal is to identify approved drugs with previously unrecognized anticancer properties that has the potential to reveal new mechanisms and biological processes involved in carcinogenesis or drug resistance. We employed a titration-based paradigm (quantitative high-throughput screening or qHTS), where all compounds were tested at multiple concentrations for their effect on cell viability. Concentration-response curves (CRCs) were derived directly from the primary screen, and both potency and efficacy values were used to identify compounds with robust bioactivity profiles. We screened the NIH Chemical Genomics Center (NCGC) Pharmaceutical Collection (NPC) and Mechanism Interrogation Plate (MIPE) small molecule collections of approved and investigational compounds against these cell lines; and measured metabolically active cells after 48 hours of compound treatment as a proxy for cell viability.
Assay Submitter: Nathalia J. Martinez, National Center for Advancing Translational Sciences, National Institutes of Health, Rockville, MD, USA; email: natalia.martinez@nih.gov
[1] Shen, M et al. Quantitative high-throughput phenotypic screening of pediatric cancer cell lines identifies multiple opportunities for drug repurposing. Oncotarget 2017 Dec 19;9(4):4758-4772. PMID 29435139.
The cells were obtained from University of North Carolina (UNC), Pediatric Preclinical Testing Program (PPT), and Coriell Institute (CI).
qHTS cell viability assay:
Cells were assayed in growth media at a density of 500-1,000 cells/well. Five microliters of cells were dispensed into 1,536-well, white, solid-bottom, TC-treated plates (Greiner Bio One) using a multidrop dispenser and incubated at 37 degrees C, 5% CO2, under a humidified atmosphere for 5 hours. Twenty-three nanoliters of compounds and controls (neutral control DMSO or positive control bortezomib at final concentration of 2.3 µM) were subsequently transferred by Kalypsys pintool. For primary screens, the MIPE collection was tested at 11-point dilutions (final concentrations range from 0.78 nM to 46 µM) and the NPC collection at 8-point dilutions (final concentrations range from 0.59 nM to 46 µM). Compounds tested in follow-up screens were assayed at 11-point dilutions. Cells were incubated for 48 hours, followed by addition of 3 µL of CellTiter-Glo (Promega). After a 15 min incubation at room temperature, samples were analyzed for luminescence intensity using a ViewLux High-throughput CCD imager equipped with clear filters.
% is set by controls: 0 for no effect and ±100 for the full control effect; potency is the fitted concentration of half-maximal effect.

SMILES | activity change, negative = cytotoxic | Potency
CC(C)(C)NC[C@H](O)c1ccc(O)cc1Cl | 20.6% (inactive) | –
OCCCBr | 13.3% [at 92.7 µM] (inactive) | –
CCN1CCN(C(=O)Cc2ccc(Nc3ncc(F)c(Nc4ccc(C(=O)Nc5ccccc5Cl)cc4)n3)cc2)CC1 | – | 8330 nM (active)
C#C[C@]1(O)C=C[C@@H]2[C@@H]3CCC4=CC(=O)CC[C@@H]4[C@H]3CC[C@@]21CC | 4.37% (inactive) | –
CCOC(=O)Nc1ccc(NCc2ccc(F)cc2)cc1N | 6.91% (inactive) | –
CC[C@@H](C(N)=O)N1CCCC1=O | 2.54% (inactive) | –
COCC1(CO)C(=O)C2CCN1CC2 (stereo not given) | -5.63% (inactive) | –
c1cc2c(cc1[C@H]1OC[C@H]3[C@H]1CO[C@H]3c1ccc3c(c1)OCO3)OCO2 | 4.14% (inactive) | –
CC(Cc1ccc(O)cc1)NCC(O)c1cc(O)cc(O)c1 (stereo not given) | 2.59% (inactive) | –
CC(=O)OCC1=C(C(=O)O)N2C(=O)[C@@H](N)[C@@H]2SC1 | 5.53% (inactive) | –
Nc1ccc(Cl)cc1 | 15.1% [at 92.7 µM] (inactive) | –
C1=C2CCCN[C@H]2[C@@H]2C[C@H]1[C@@H]1CCCCN1C2 | 13.1% (inactive) | –
C=CC(=O)NCNC(=O)C=C | -11% [at 92.7 µM] (inactive) | –
CC[C@@H]1[C@@H](C)O[C@@](O)([C@@H](C)[C@H](O)[C@H](C)[C@H]2OC(=O)C=CC=C[C@@H](C)[C@@H]([C@@H](C)[C@@H](O)[C@H](C)[C@@]3(O)C[C@H](O[C@H]4C[C@H](O)[C@H](O)[C@H](C)O4)[C@H](CC)[C@@H](C)O3)OC(=O)C=CC=C[C@@H]2C)C[C@H]1O[C@H]1C[C@H](O)[C@H](O)[C@H](C)O1 | – | 590 nM (active)
CC(C)(O)C=CC(=O)[C@](C)(O)[C@H]1[C@H](O)C[C@]2(C)[C@@H]3CC=C4[C@@H](C=C(O)C(=O)C4(C)C)[C@]3(C)C(=O)C[C@@]12C | – | 52.6 nM (active)
C=C1C[C@H]2[C@H]3CCC(=O)[C@@]3(C)CC[C@@H]2[C@@]2(C)C=CC(=O)C=C12 | -6.9% (inactive) | –
CCCCC(CC)COC(=O)c1ccccc1C(=O)OCC(CC)CCCC (stereo not given) | 14.6% [at 92.7 µM] (inactive) | –
O=C(O)CCCOc1ccc(Cl)cc1Cl | 9.43% [at 92.7 µM] (inactive) | –
C[C@](O)(COc1ccc(C#N)cc1)C(=O)Nc1ccc(C#N)c(C(F)(F)F)c1 | -1.63% (inactive) | –
CSCC[C@@H](NC(=O)[C@@H](Cc1ccccc1)NC(=O)CNC(=O)CNC(=O)[C@@H](N)Cc1ccc(O)cc1)C(=O)O | 13.9% (inactive) | –

SMILES | activity change, negative = cytotoxic | Potency
CC(O)=C(C#N)C(=O)Nc1cc(Br)ccc1Br | -6.15% (inactive) | –
CS(=O)(=O)c1ccc(C(=O)C2C(=O)CCCC2=O)c([N+](=O)[O-])c1 | 13.7% [at 92.7 µM] (inactive) | –
c1ccc2c(CN3CCNCC3)cccc2c1 | 2.49% (inactive) | –
CCOCCOC(C)=O | 10.6% [at 92.7 µM] (inactive) | –
COC(C)(C)CCCC(C)C/C=C/C(C)=C/C(=O)OC(C)C (stereo not given) | 14.5% (inactive) | –
Cc1ccccc1-n1c(Cn2cnc3c(N)ncnc32)nc2cccc(C)c2c1=O | – | 1050 nM (active)
C#CC1(O)CCC2C3CCC4=CC(=O)CCC4(C)C3CCC21C (stereo not given) | -11.4% (inactive) | –
Oc1ccc2c3c1O[C@H]1c4[nH]c5c(c4C[C@@]4(O)[C@@H](C2)N(CC2CC2)CC[C@]314)C[C@@]1(O)[C@H]2Cc3ccc(O)c4c3[C@@]1(CCN2CC1CC1)[C@H]5O4 | 11.5% (inactive) | –
CC(=O)N(C)c1cccc(-c2ccnc3c(C(=O)c4cccs4)cnn23)c1 | 2.83% (inactive) | –
C[C@@H]1CC[C@H]2[C@@H](C)C(=O)O[C@@H]3O[C@@]4(C)CC[C@H]1[C@]32OO4 | 20.7% (inactive) | –
CCCCCCCCCCCCCCCC[N+](C)(C)C | – | 5310 nM (active)
C1CCC(NC2CCCCC2)CC1 | 3.07% (inactive) | –
COC(=O)c1cncn1C(C)c1ccccc1 (stereo not given) | 5.36% (inactive) | –
O=[N+]([O-])c1c(Cl)c(Cl)cc(Cl)c1Cl | 15.4% [at 92.7 µM] (inactive) | –
CC[C@H]1C=CC=CC[C@@H](C)[C@H](O)[C@@](C)(O)C(=O)[C@@H](C)[C@H](O)[C@@H](C)C(=O)[C@@H](C)[C@H](O)[C@@H](C)C=CC(=O)O[C@@H]2[C@@H](C)[C@H](CC1)O[C@]1(CC[C@H](C)[C@H](C[C@@H](C)O)O1)[C@H]2C | – | 26400 nM (active)
COc1ccc2c(c1)CN(C)CC2c1ccc(Cl)c(Cl)c1 (stereo not given) | -13.1% (inactive) | –
COc1ccc(CC2NCCc3cc(OC)c(OC)cc32)cc1OC (stereo not given) | -0.79% (inactive) | –
Nc1c(Cl)c(Cl)c(Cl)c(Cl)c1Cl | 22.5% [at 92.7 µM] (inactive) | –
CC=C(C)C(=O)O[C@H]1C(C)=C2[C@@H]3OC(=O)[C@@](C)(O)[C@@]3(O)[C@@H](OC(=O)CCC)C[C@](C)(OC(C)=O)[C@@H]2[C@@H]1OC(=O)CCCCCCC | – | 13.2 nM (active)
O=S(=O)(F)Cc1ccccc1 | -0.364% (inactive) | –
